Peg3 promoter – Peg3 promoter activity inhibition | HeLa PEG-Prom luciferase reporter, luminescence, overnight | hit rate 1.7% among 360,000 | AID 588405 | inhibition, % at 20 µM;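 active = inhibition of at least 50% at 20 µM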
Shn3 3UTR inh – Schnurri-3 reporter inhibition in Clone20 osteoblasts; AID 588674; hit rate 0.52% among 360,000; Clone20 osteoblast Shn3 3'UTR firefly luciferase, 24 h; inhibition, % at 12.5 µM;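 active = mean inhibition of at least 75% with every replicate also reaching 75%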;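 also: 0% = median of neutral control wells and 100% = pilot-screen positive control compound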
LMP1 NFkB inh – inhibitors of Epstein-Barr LMP1-induced NF-kappaB reporter; AID 504558; LMP1-induced NF-kappaB luciferase reporter cells, luminescence; hit rate 0.69% among 350,000; inhibition, % at 12.5 µM; in the data active = inhibition above about 41%;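 also: 0% = neutral control wells and 100% = reference inhibitor control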
MITF TRPM1 inh – reduces MITF-dependent TRPM1 promoter luciferase signal. inhibition, % at 12.5 µM. SK-MEL-5 TRPM1 promoter luciferase, 24 h. hit rate 0.83% among 330,000;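 active = mean inhibition across replicates of 60% or more, whatever share of single replicates reaches that level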
PAX8 reporter – lowers PAX8-driven luciferase in RMG-I cells. RMG-I TPO-luciferase reporter, SteadyGlo, 24 h. hit rate 1.2% among 360,000. inhibition, % at 12.6 µM;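 active = mean replicate inhibition at least 60% with every replicate also reaching 60%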;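 also: luciferase light reporting Pax8 driven TPO promoter activity; plate controls were median of neutral control wells for no effect and mitoxantrone controls for full effect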
HIF-2a block – blocks HIF-2a reporter activity; inhibition, % at 18.8 µM; AID 624352; 786-0 RCC cells HIF-2a reporter, luciferase luminescence, overnight; hit rate 0.72% among 360,000;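 active = inhibition of the luminescence signal of 40% or more relative to plate controls, in a single-dose primary screen at 18.75 µM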
Mdm2 MdmX conf – confirmation of inhibitors of human Mdm2/MdmX interaction, set 2; SaOS-2 split-luciferase Mdm2/MdmX complementation, luminescence; AID 504601; shares compounds with HIF-2a block; inhibition, % at 8 µM; hit rate 99% among 740;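 active = mean inhibition of the luminescence signal across two replicates at or above 26 percent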
Target sequence (O15151 whole entry, looked up): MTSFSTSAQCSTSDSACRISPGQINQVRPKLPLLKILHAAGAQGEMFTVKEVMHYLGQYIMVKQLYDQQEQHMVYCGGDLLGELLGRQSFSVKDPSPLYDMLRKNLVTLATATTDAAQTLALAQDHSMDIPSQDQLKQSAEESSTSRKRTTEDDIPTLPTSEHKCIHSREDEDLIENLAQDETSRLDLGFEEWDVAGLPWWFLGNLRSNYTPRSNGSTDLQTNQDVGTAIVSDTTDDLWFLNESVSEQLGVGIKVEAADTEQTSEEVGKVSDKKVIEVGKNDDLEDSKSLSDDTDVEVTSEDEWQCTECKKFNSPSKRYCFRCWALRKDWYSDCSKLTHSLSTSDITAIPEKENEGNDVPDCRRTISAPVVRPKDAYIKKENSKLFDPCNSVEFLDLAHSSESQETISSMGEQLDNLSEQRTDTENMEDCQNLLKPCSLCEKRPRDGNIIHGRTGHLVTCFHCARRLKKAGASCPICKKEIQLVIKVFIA
Target sequence (Q00987 whole entry, looked up): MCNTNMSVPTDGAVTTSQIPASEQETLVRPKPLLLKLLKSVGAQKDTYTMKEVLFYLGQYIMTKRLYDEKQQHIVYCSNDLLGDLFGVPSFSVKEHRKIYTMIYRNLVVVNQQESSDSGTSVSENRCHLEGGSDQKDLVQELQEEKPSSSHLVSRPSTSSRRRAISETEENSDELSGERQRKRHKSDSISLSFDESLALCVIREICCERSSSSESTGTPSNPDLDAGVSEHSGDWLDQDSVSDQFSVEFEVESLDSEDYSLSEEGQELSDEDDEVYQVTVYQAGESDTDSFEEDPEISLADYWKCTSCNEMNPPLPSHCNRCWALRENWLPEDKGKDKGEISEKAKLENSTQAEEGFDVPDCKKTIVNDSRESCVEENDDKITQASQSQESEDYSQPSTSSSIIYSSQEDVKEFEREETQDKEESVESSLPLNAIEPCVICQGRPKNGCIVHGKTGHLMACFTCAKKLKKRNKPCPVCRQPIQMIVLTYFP
HIF-2a conf – HIF-2a inhibition, single concentration confirmation; shares compounds with HIF-2a block; 786-0 RCC cells, HIF-2a luciferase reporter luminescence, overnight; inhibition, % at 18.8 µM; hit rate 56% among 1,800;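 active = mean inhibition across four replicates of at least 40 percent at the single tested concentration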
HIF-1a counter – inhibits HIF-1a reporter, a counter-screen for HIF-2a inhibitors. shares compounds with HIF-2a block. MiaPaCa-2 HIF-1a luciferase reporter, desferoxamine, overnight. inhibition, % at 18.8 µM. hit rate 72% among 1,800. AID 651589;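 active = mean inhibition of the reporter signal across four replicates at the single tested dose of 50% or more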
Numbers without * were called inactive; ? = inconclusive; nt = no result shown. An excerpt weighted towards active compounds, which were near 2.8% of everything screened.

SMILES	Peg3 promoter	Shn3 3UTR inh	LMP1 NFkB inh	MITF TRPM1 inh	PAX8 reporter	HIF-2a block	HIF-2a conf	HIF-1a counter	others
Cc1cccc(N(Cc2cc(=O)[nH]c3ccccc23)C(=O)CCl)c1	94.8*	-3.0	17.3	76.3*	115.2*	65.0*	90.2*	103.7*	Mdm2 MdmX conf=102.0*
O=C(Cc1cccc(C(F)(F)F)c1)OCC(=O)N1CCN(S(=O)(=O)c2ccc(Cl)cc2)CC1	-3.1	-4.4	-6.7	-6.1	9.4	-6.8	nt	nt
O=C(CN(c1ccc(Br)cc1)S(=O)(=O)c1ccc(Cl)c([N+](=O)[O-])c1)NCC1CCCO1 (stereo not given)	95.4*	3.1	6.8	85.4*	43.7	86.4*	32.0	103.0*
CNC[C@@H](CC1CCCCC1)NC[C@H](CC(C)C)NCCc1cccc(C(F)(F)F)c1	99.4*	5.9	-8.0	100.3*	113.1*	32.0	nt	nt	Mdm2 MdmX conf=103.2*
CN(C)CC(=O)Nc1ccc2c(c1)[C@H]1C[C@H](CC(=O)NCc3ccccc3F)O[C@H](CO)[C@H]1O2	nt	nt	nt	nt	-9.1	nt	nt	nt
C/C(=N/NS(=O)(=O)c1ccc(C(C)C)cc1)c1ccncc1	-7.2	38.5	7.4	0.4	nt	8.6	nt	nt
O=[N+]([O-])c1ccc(/C=N/Nc2ncccc2[N+](=O)[O-])s1	-59.7	-26.3	-25.8	8.5	-2.6	-65.5	nt	nt
Cc1noc(C)c1S(=O)(=O)N(C)C[C@H]1Oc2c(NS(=O)(=O)c3ccccc3)cccc2C(=O)N([C@@H](C)CO)C[C@H]1C	nt	nt	nt	nt	-28.0	nt	nt	nt
Cc1cc(C)c(C)c(S(=O)(=O)ON2C(=O)c3ccccc3C2=O)c1C	89.0*	65.0	0.1	32.0	nt	56.4*	50.1*	7.5
CCOC(=O)c1ccc(-c2ccc(N3C(c4ccsc4)=Cc4ccc(F)cc4C3c3c[nH]c4ccc(C#N)cc34)cc2)cc1F (stereo not given)	nt	nt	nt	nt	-36.1	70.9*	46.6*	40.5
COc1ccccc1CNn1c(-c2cccc(C)c2)nc2ccccc2c1=O	7.6	30.9	11.4	-1.5	nt	5.6	nt	nt
C=C1[C@@H](O)[C@H](Cc2ccccc2)N(Cc2ccccc2Br)S1(=O)=O	96.8*	12.3	-12.0	4.8	39.4	70.7*	54.9*	106.1*
C[C@H](CO)N1C[C@H](C)[C@H](CN(C)C(=O)Nc2ccc3c(c2)OCO3)OCCCC[C@H](C)Oc2ccc(NC(=O)CCCCCC(=O)Nc3ccccc3N)cc2C1=O	nt	nt	nt	nt	3.1	nt	nt	nt
CCOC(=O)c1cc(-c2csc(Nc3c(C)cc(C)cc3C)n2)on1	13.2	-16.0	-4.3	14.0	-2.4	57.5*	19.1	15.8
c1ccc(C2=NNC(=NCc3ccc4c(c3)OCO4)SC2)cc1	-175.6	-18.0	-2.1	-34.8	nt	-110.4	nt	nt
O=C(C1CCN(S(=O)(=O)N2CCCC2)CC1)N1CCCCC1	3.6	10.7	-1.7	-5.5	nt	2.3	nt	nt
C[C@@H]1CN([C@H](C)CO)C(=O)c2cc(NC(=O)Nc3ccc(C(F)(F)F)cc3)ccc2O[C@@H](C)CCCCO[C@@H]1CN(C)S(=O)(=O)c1ccccc1	nt	nt	nt	nt	-6.4	nt	nt	nt
CC(C)c1cn(CC[C@H]2CC[C@H](NC(=O)Nc3cc(Cl)cc(Cl)c3)[C@H](CO)O2)nn1	nt	nt	nt	nt	0.8	nt	nt	nt
CO[C@H]1CN(C)C(=O)c2cc(NC(=O)Nc3ccc4c(c3)OCO4)ccc2OC[C@H](C)NC[C@@H]1C	nt	nt	nt	nt	-52.3	nt	nt	nt
CCC(=O)Nc1ccc2c(c1)C(=O)N(C)[C@H]1CC[C@H](CC(=O)N3CCCCC3)O[C@H]1CO2	nt	nt	nt	nt	-15.1	nt	nt	nt
CC1C/C(=C/c2ccccn2)C(=O)/C(=C/c2ccccn2)C1 (stereo not given)	100.3*	94.9*	90.4*	100.5*	nt	93.9*	nt	nt	Mdm2 MdmX conf=102.7*
O=C(/C=C/c1cccnc1)/C=C/c1cccnc1	109.0*	94.4*	-45.7	96.4*	92.2*	94.9*	65.9*	106.6*
O=C(c1cccc(F)c1)N1CCCCN2[C@@H](CO)[C@H](c3ccc(/C=C/c4ccccc4)cc3)[C@@H]2C1	nt	nt	nt	nt	-3.9	nt	nt	nt
Cc1ccccc1NC(=O)COC(=O)c1ccc(S(C)(=O)=O)c([N+](=O)[O-])c1	89.2*	-0.1	6.0	18.5	?	92.6*	14.9	-0.4
COc1ccccc1N(Cc1cc(=O)[nH]c2ccccc12)C(=O)c1ccccc1	15.2	5.7	-6.8	2.7	2.2	67.3*	-4.4	1.9
SMILES	Peg3 promoter	Shn3 3UTR inh	LMP1 NFkB inh	MITF TRPM1 inh	PAX8 reporter	HIF-2a block	HIF-2a conf	HIF-1a counter	others
Cc1ccc(CS(=O)(=O)c2ncc(Cl)c(C(=O)Nc3nnc(C(C)C)s3)n2)cc1	109.7*	94.9*	39.0	79.2*	28.4	76.4*	88.1*	106.4*
O=C1Nc2ccc(Br)cc2/C1=N\N=C\C1=C(N2CCOCC2)C(=C/c2ccccc2)/CC1	30.3	-15.7	-1.9	29.7	-2.6	14.4	nt	nt
Cc1ccc(Cl)c(NC(=O)COC(=O)c2ccccc2C(=O)c2ccc(Cl)c([N+](=O)[O-])c2)c1Cl	99.8*	55.5	72.9*	87.3*	16.3	97.2*	3.9	107.5*
C/C(=N\NC(=S)Nc1cc(S(=O)(=O)N2CCOCC2)ccc1Cl)c1ccccc1F	52.6*	34.2	9.4	27.2	6.8	70.1*	25.3	87.0*
Cn1c(/C=C/c2ccc(Cl)cc2)c([N+](=O)[O-])c(=O)n(C)c1=O	15.2	-4.1	-0.5	?	41.6	62.8*	44.4*	18.0
O=C(NCc1cccnc1)c1ccc(-c2ccc(Cl)cc2)o1	-22.9	11.3	-6.1	-13.2	-4.5	-28.9	nt	nt
OCCCNc1cc(-c2ccnc(Nc3cccc(Cl)c3)n2)ccn1	103.4*	90.5*	89.0*	?	98.4*	-23.8	nt	nt	Mdm2 MdmX conf=103.0*
COc1ccc(-n2nc3c(N4CCC(C(=O)NCc5cccc(C)c5)CC4)nnc(C)c3c2C)cc1	98.8*	-22.9	-4.2	95.1*	102.0*	67.2*	76.4*	80.1*
CCC(=O)Nc1ccc2c(c1)OC[C@@H](C)N(C(=O)C1CCC1)C[C@@H](C)[C@H](OC)CN(C)C2=O	nt	nt	nt	nt	-10.4	nt	nt	nt
O=C(NCc1cccnc1)/C(=C\c1ccc(-c2ccc(Cl)c(Cl)c2)o1)S(=O)(=O)c1ccccc1	101.7*	97.7*	87.0*	89.9*	90.5*	97.1*	98.7*	106.2*
CCN(CC)S(=O)(=O)c1cccc(C(=O)N/N=C/c2ccc(O)c(O)c2O)c1	-1.3	79.3	-11.0	26.8	43.2	9.0	nt	nt
C[C@H]1CN([C@@H](C)CO)C(=O)c2cc(NS(=O)(=O)c3ccccc3)ccc2O[C@@H]1CN(C)CC1CC1	nt	nt	nt	nt	5.0	nt	nt	nt
C[C@@H]1CN([C@@H](C)CO)C(=O)c2cc(C#Cc3ccccc3F)cnc2O[C@@H]1CN(C)S(C)(=O)=O	nt	nt	nt	nt	11.7	nt	nt	nt
NNC(=O)c1ccc(CSc2cccc3cccnc23)cc1	-33.5	0.1	5.6	-4.6	7.3	7.1	nt	nt
C[C@@H]1CCCCO[C@H](CN(C)C(=O)Nc2ccc(C(F)(F)F)cc2)[C@H](C)CN([C@H](C)CO)C(=O)c2cc(NS(=O)(=O)c3ccc(Cl)cc3)ccc2O1	nt	nt	nt	nt	-12.6	nt	nt	nt
FC(F)(F)c1cnc(NNC(=S)Nc2ccccc2)c(Cl)c1	22.8	20.8	32.8	nt	7.7	45.3*	60.8*	13.1
